Source: PubChem BioAssay
Gli-Sufu block = Gli-Sufu pathway antagonists, primary screen, luciferase luminescence, Sufu-KO-LIGHT cells, uHTS. Sufu-KO-LIGHT fibroblasts, Gli luciferase reporter luminescence. inhibition, % at 5 µM. actives 0.74% (n = 340,000);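 active = inhibition above about 55%, limit read from the data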;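 also: 0% = DMSO-treated cells and 100% = wells with medium but no cells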
PAX8 reporter = inhibitors of PAX8-driven TPO luciferase reporter, primary screen, RMG-I cells, single concentration. SteadyGlo, 24 h. inhibition, % at 12.6 µM. actives 1.2% (n = 360,000);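 active = mean replicate inhibition at least 60% with every replicate also reaching 60%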;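 also: luciferase light reporting Pax8 driven TPO promoter activity; plate controls were median of neutral control wells for no effect and mitoxantrone controls for full effect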
Shn3 3UTR inh = reduction of Shn3 3'UTR firefly luciferase signal, primary screen, Schnurri-3 inhibitor project, cell-based, Clone20 osteoblasts, set 2. Clone20 osteoblast Shn3 3'UTR firefly luciferase, 24 h. inhibition, % at 12.5 µM. actives 0.52% (n = 360,000). AID 588674, 2011;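 active = mean inhibition of at least 75% with every replicate also reaching 75%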;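 also: 0% = median of neutral control wells and 100% = pilot-screen positive control compound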
CSC inhib = cancer stem cell viability inhibitors, primary screen, luminescence | inhibition, % at 7.5 µM | AID 2717, 2010 | actives 1.1% (n = 300,000) | cancer stem cell-like cells viability; in the data active = inhibition above about 75%; tested in HMLE shEcad cells
Mdm2-MdmX inh = inhibitors of human Mdm2-MdmX association, primary screen, cell-based, luminescence, split luciferase, SaOS-2, uHTS; Protein Mdm4 (Homo sapiens) + E3 ubiquitin-protein ligase Mdm2 (Homo sapiens), …; SaOS-2 split-luciferase Mdm2/MdmX complementation; inhibition, % at 8 µM; actives 3% (n = 330,000); AID 485346, 2010;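 active = inhibition of at least 50% at 8 µM in the primary screen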
Target sequence (O15151 whole entry, looked up): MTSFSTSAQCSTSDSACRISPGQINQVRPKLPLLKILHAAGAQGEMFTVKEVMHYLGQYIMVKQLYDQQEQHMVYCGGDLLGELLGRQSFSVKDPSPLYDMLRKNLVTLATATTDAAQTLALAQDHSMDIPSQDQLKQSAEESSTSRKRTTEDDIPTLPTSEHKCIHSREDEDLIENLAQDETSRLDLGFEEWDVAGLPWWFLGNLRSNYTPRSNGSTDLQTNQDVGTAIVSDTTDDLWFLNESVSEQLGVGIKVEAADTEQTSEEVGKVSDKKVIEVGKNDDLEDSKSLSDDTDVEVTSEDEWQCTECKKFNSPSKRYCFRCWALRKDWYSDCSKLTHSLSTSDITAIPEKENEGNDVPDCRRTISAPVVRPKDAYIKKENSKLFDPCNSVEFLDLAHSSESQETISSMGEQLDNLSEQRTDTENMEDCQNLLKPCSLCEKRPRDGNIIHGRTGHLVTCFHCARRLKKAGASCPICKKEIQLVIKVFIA
Target sequence (Q00987 whole entry, looked up): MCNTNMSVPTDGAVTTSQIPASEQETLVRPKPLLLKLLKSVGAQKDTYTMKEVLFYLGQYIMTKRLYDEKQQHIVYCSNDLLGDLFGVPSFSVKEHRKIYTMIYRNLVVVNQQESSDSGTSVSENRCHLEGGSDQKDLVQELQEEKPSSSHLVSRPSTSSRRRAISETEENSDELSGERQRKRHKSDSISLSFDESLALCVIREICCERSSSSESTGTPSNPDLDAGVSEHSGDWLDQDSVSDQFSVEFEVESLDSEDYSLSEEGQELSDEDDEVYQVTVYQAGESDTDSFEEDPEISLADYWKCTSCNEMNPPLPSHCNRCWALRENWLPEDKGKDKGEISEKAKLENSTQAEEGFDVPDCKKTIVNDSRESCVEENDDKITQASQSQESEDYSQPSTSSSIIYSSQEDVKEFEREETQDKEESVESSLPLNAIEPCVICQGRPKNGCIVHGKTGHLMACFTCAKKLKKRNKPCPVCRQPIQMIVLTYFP
Beta apoptosis = inhibitors of cytokine-induced beta cell apoptosis, primary screen, luminescence. actives 0.8% (n = 300,000). AID 435005, 2010. protection from apoptosis, % (test concentration not listed). INS-1E cytokine-induced death, ATP luminescence, 48 h; percent of positive-control rescue, neutral wells zero;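 active = Every replicate reaches about 75%, or at least half do and their mean reaches it too, limit read from the data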;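 also: 0% = cytokine-treated negative control wells and 100% = positive control rescue; higher means more ATP so stronger rescue from cytokine killing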
Mdm2-MdmX conf = Mdm2-MdmX complex disruptors, retested hits, confirmation, luminescence, single concentration; shares compounds with Mdm2-MdmX inh; Mdm2-MdmX binding, luminescent assay; inhibition, % at 8 µM; actives 55% (n = 10,000); AID 489028, 2010; in the data active = inhibition above about 40%
Full FLuc ctr = full-length luciferase signal inhibition, confirmation, counter-screen for Mdm2/MdmX interaction inhibitor project, cell-based, single concentration, SaOS-2; inhibition, % at 8 µM; actives 77% (n = 6,200); shares compounds with Mdm2-MdmX inh; SaOS-2 full-length luciferase counterscreen, luminescence;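 active = mean inhibition at 8 µM reaching about 37%, which flags the compound as non-specific, limit read from the data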;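 also: p53-null SaOS-2 cells with luciferase driven by a doxycycline-inducible promoter; compound on cells about two nights before reading with doxycycline added after day one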
Numbers without * were called inactive; ? = inconclusive; · = no result shown. Rows were chosen to be rich in hits. Some 4% of all compounds tested hit in one or more screens of this group.

SMILES	Gli-Sufu block	PAX8 reporter	Shn3 3UTR inh	CSC inhib	Mdm2-MdmX inh	Beta apoptosis	Mdm2-MdmX conf	Full FLuc ctr
Cc1cc(C)c2nc(/N=C(\N)NC(=O)Nc3ccccc3)nc(C)c2c1	20	0	80	17	54*	1	48*	70*
Cc1ccc(C(=O)CCS(=O)(=O)c2ccc(F)cc2)cc1	6	11	9	0	16	-17	·	·
Cc1cc(NC(c2ccc(Cl)cc2)c2ccc3cccnc3c2O)no1 (stereo unspecified)	67*	·	89*	101*	63*	·	82*	27
COc1ccccc1NS(=O)(=O)c1cccc(N=C2N=C(N)c3ccccc32)c1	-4	31	13	4	51*	-8	24	·
Cc1cc(/C=C2/C(=O)NN(c3ccccc3)C2=O)c(C)n1-c1ccc(O)cc1	-3	-63	-4	-9	52*	-1	75*	116*
COc1ccc(Oc2ccc(/C=C/C(=O)c3cccc(OC)c3)cc2[N+](=O)[O-])cc1	33	108*	-5	·	97*	-7	19	26
Cc1ccc(C)c(-c2nnc(NC(=O)Cc3ccc(F)cc3)o2)c1	-3	·	25	42	52*	-2	22	·
N#Cc1c(C(F)(F)F)cc(-c2ccc(F)cc2)nc1SCC(=O)O	5	17	2	-3	-22	2	·	·
Cc1ccc(S(=O)(=O)N2CCCCC2CCNC(=O)C(=O)Nc2ccccc2F)cc1 (stereo unspecified)	10	0	11	39	52*	7	75*	54*
C[C@H](CO)N1C[C@H](C)[C@H](CN(C)C(=O)Nc2ccc(C(F)(F)F)cc2)Oc2ccc(NC(=O)Nc3ccc(F)cc3)cc2CC1=O	·	26	·	·	·	·	·	·
O=C(c1ccccc1)N1C[C@H]2[C@@H](c3ccccc31)[C@H](CO)N2C(=O)Nc1ccccc1Cl	·	0	·	·	·	·	·	·
CCn1cc(C(=O)NCCCN2CCCC2)c(=O)c2cc(S(=O)(=O)N3CCc4ccccc4C3)ccc21	25	10	5	9	26	2	·	·
COc1cccc(-c2nc(N3CC(C)CC(C)C3)c3ccccc3n2)c1O (stereo unspecified)	23	·	·	·	61*	·	14	·
O=C(Cn1cnc2sc(-c3ccccc3)cc2c1=O)NCCc1ccccc1	-7	·	9	0	93*	4	35	98*
COc1ccccc1CNC(=O)C[C@@H]1CC[C@H]2[C@@H](COC[C@H](O)CN2Cc2ccc3c(c2)OCO3)O1	·	4	·	·	·	·	·	·
O=Cc1cc2ccccc2nc1SCc1ccc(Cl)c(Cl)c1	36	·	16	94*	64*	57	62*	86*
COc1ccc(NC(=O)N(C)C[C@@H]2OCCCC[C@H](C)Oc3ccc(NC(=O)c4ccncc4)cc3C(=O)N([C@@H](C)CO)C[C@H]2C)cc1	·	-10	·	·	·	·	·	·
CC(=O)Nc1ccc(NC(=O)c2nc(S(=O)(=O)Cc3cccc(C)c3)ncc2Cl)cc1	36	91*	97*	91*	86*	-6	66*	51*
Cc1cccc(COCC(Cc2ccccc2)N2CCN(C(=O)c3ccc(C(F)(F)F)cc3)CCC2=O)c1 (stereo unspecified)	-8	·	19	33	57*	-2	9	·
CCOC(=O)C1=C(N)n2c(s/c(=C\c3cccs3)c2=O)=C(C(=O)OCC)C1c1cccs1 (stereo unspecified)	7	·	-13	56	62*	12	50*	79*
O=C(Cn1cc(C(F)(F)F)cc(Cl)c1=O)NCc1ccccc1	-31	-33	-42	-13	-19	-2	·	·
Cc1nn(Cc2ccccc2)c(Cl)c1/C=C/C(=O)OCC(=O)NC(C)C(C)C (stereo unspecified)	2	2	-4	-1	9	-3	·	·
CC(C)NC(=O)N(C)C[C@H]1OCCCC[C@@H](C)Oc2ccc(N(C)C)cc2C(=O)N([C@@H](C)CO)C[C@@H]1C	·	-17	·	·	·	·	·	·
C[C@H]1CN([C@@H](C)CO)C(=O)c2cc(NC(=O)Nc3ccc(F)cc3)ccc2O[C@@H]1CN(C)C(=O)Nc1cccc2ccccc12	·	-15	·	·	·	·	·	·
COc1ccc2c(c1)C(=O)N1[C@H]3c4cc(Br)ccc4OC[C@@H]3[C@H](c3ccccc3)[C@]1(C)C(=O)N2	-3	·	-26	-13	64*	9	63*	37*
SMILES	Gli-Sufu block	PAX8 reporter	Shn3 3UTR inh	CSC inhib	Mdm2-MdmX inh	Beta apoptosis	Mdm2-MdmX conf	Full FLuc ctr
COc1cc(-c2ccc(Nc3ccccc3C(=O)O)c(OC)c2)ccc1Nc1ccccc1C(=O)O	8	11	-6	·	81*	·	32	·
CCOC(=O)COc1cccc2c(=O)n(CC(=O)NCc3ccc(F)cc3)ccc12	49	48	38	63	59*	4	61*	83*
CO[C@H]1CN(C)C(=O)c2ccc(NC(=O)C3CCCC3)cc2OC[C@@H](C)N(C(=O)CC2CC2)C[C@@H]1C	·	-7	·	·	·	·	·	·
CSc1nnc(-c2sc3cc(C(F)(F)F)cnc3c2-c2ccccc2)n1C	5	·	8	52	67*	11	48*	50*
C[C@@H]1CCCCO[C@H](CN(C)C(=O)Nc2ccc3c(c2)OCO3)[C@H](C)CN([C@H](C)CO)C(=O)c2cc(NC(=O)c3ccccc3)ccc2O1	·	-25	·	·	·	·	·	·
CCCNC(=O)C[C@@H]1CC[C@H]2[C@@H](COc3ccc(NC(=O)c4cc(C)on4)cc3C(=O)N2C)O1	·	-4	·	·	·	·	·	·
COc1cccc(-c2ccc3ncnc(NCc4cccs4)c3c2)c1	7	-14	-15	45	64*	9	51*	39*
COc1ccc(C(=O)N=C2SC3CS(=O)(=O)CC3N2Cc2ccc(F)cc2)cc1 (stereo unspecified)	15	29	6	-18	51*	0	41*	65*
CSc1nc2ccccc2cc1/C=C(\C#N)c1cccc(Cl)c1	7	·	-6	?	57*	20	56*	58*
C[C@H](CO)N1C[C@H](C)[C@@H](CN(C)S(=O)(=O)c2ccc(Cl)cc2)Oc2ccc(NC(=O)c3ccncc3)cc2CC1=O	·	11	·	·	·	·	·	·
Cc1ccc(C(=O)c2oc3ccc(Cl)cc3c2NC(=O)CN2CCN(C)CC2)cc1	-4	20	-19	38	82*	23	34	68*
